Activity change, negative = inhibition, Potency and outcome data for four molecules are collected here from PubChem BioAssay (NCATS).

Unmarked numbers belong to inactive results. Records with an inconclusive call do not appear. The source made the active and inactive calls. Unless noted, calls follow the shape of the dose curve; as a rule, active = well fitted curve in either direction with a large enough effect (not every such curve was filed as active); inconclusive = small, poorly fitted or top-dose-only effect, or another doubt; inactive = flat fitted curve, though single readings scatter.

Assay [1] can be described thus: AP1 Signaling Pathway (AID 357). Also: % is scaled to controls: 0 for no effect and ±100 for the full control effect. The note with it: ME-180 (cervical carcinoma) AP-1-bla reporter, EGF-induced, beta-lactamase ratio, 5 h; at 17.2 µM (top of the series) unless noted. Put shortly: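 Read-out was the 460nm/530nm emission ratio (excitation 405nm) after CCF4 loading for 2.5 hours at room temperature. Cells carried an AP-1-driven beta-lactamase reporter, were stimulated with EC50 EGF plus compound for 5 hours, and AC50 values came from titrations.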

Assay [2] addresses Cytochrome P450 1A2 (Homo sapiens) (UniProt P05177). As to the kind of experiment: p450-cyp1a2 (AID 410; calls by dose curve;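 also: -100% = full effect of reference inhibitor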). Put shortly:
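O-Demethylation of luciferin 6' methyl ether by human CYP1A2 is monitored as luciferase luminescence. Substrate sits at Km (100uM); enzyme is 20nM. Values are scaled to 57 uM furafylline as maximal inhibition.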

Assay [3] in a line: NFAT Signaling Pathway (AID 444).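 Also: carbachol stimulus at about its EC50 of 1 µM final; % is scaled to controls: 0 for no effect and ±100 for the full control effect.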 The note with it: Jurkat NFAT-bla M1, carbachol, beta-lactamase ratio, 5 h; at 17.2 µM (top of the series) unless noted. Put shortly:
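Jurkat cells carrying an NFAT-driven β-lactamase reporter and co-transfected muscarinic M1 receptor were treated with compound plus carbachol (1 uM final, an EC50 level) for 5 h at 37 °C. CCF4 loading followed for 1 h at RT; 460/530 nm ratio gave %activity.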

Assay [4] can be described thus: Stat Signaling Pathway (AID 446).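 Also: ME-180 cervical cancer cells given 40 pM IL-6 alongside compound; SIE-controlled beta-lactamase reporter measured as 460/530 nm FRET emission ratio; % is scaled to controls: 0 for no effect and ±100 for the full control effect.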 Put shortly:
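FRET read-out (405 nm excitation, 460/530 nm emission) of a beta-lactamase reporter under a STAT-inducible element in ME-180 cervical carcinoma cells. Cells with compound receive 40 pM IL-6 for 5 h. Values are normalised to AC90 stimulation and AC90 JAK-inhibitor controls.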

The target of assay [5] is Mitogen-activated protein kinase 10 (Mus musculus) (UniProt Q61831). As to the kind of experiment: JNK3 AlphaScreen Assay (AID 530).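 Also: kinase came from lysate of stimulated human HepG2 cells; signal reports phosphorylation of biotinylated GST-cJun 1-79 at Ser73 with 10 µM ATP; % is scaled to controls: 0 for no effect and ±100 for the full control effect.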 Put shortly: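 Phosphorylation of biotinylated GST-cJun(1-79) at Ser73 is measured by AlphaScreen proximity luminescence. Enzyme is JNK3 in HepG2 lysates activated with interleukin-1beta and tumor necrosis factor alpha; ATP is 10 uM final.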
In general terms: Bead proximity is the source of the signal in Alpha formats.

The target of assay [6] is 3',5'-cyclic-AMP phosphodiesterase 4B (Homo sapiens) (UniProt Q07343). As to the kind of experiment: qHTS Assay for Inhibitors of PDE-IV (AID 607; active = well fitted activation curve with a large enough effect in the main read-out, with a control signal flat, not every such curve was filed as active; also: % of control where 0% means no effect). The gist of the method:
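Cell-based read-out of cAMP via a modified cyclic nucleotide-gated channel and membrane potential dye (535/590 nm) in HEK293 cells expressing PDE4 endogenously. Compounds tested up to 22.9 uM final; 100 uM RO 20-1724 reference.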
A general note: qHTS replaces the single test concentration by a dilution series.

For assay [7], the target named is Cytochrome P450 2C9 (Homo sapiens) (UniProt P11712). Briefly: qHTS Assay for Inhibitors and Substrates of Cytochrome P450 2C9 (AID 883; active = well fitted curve in the direction sought with a large enough effect; an effect the other way counts as inactive or inconclusive; also: % is scaled to controls: 0 for no effect and ±100 for the full control effect; nearly all actives have a fitted effect of over 60% in size). Put shortly:
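Human CYP2C9 (10nM) hydroxylated Luciferin-H (100uM, at its KM) to luciferin in 25mM KPO4. Compound was preincubated 10 min at 37C, then NADPH regeneration started a 60 min reaction at 37C. Luminescence was read after detection reagent, normalized to 57uM sulphaphenazole.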

The target of assay [8] is Cytochrome P450 3A4 (Homo sapiens) (UniProt P08684). Briefly: qHTS Assay for Activators of Cytochrome P450 3A4 (AID 885; active = well fitted curve in the direction sought with a large enough effect; an effect the other way counts as inactive or inconclusive; also: nearly all actives have a fitted effect of over 65% in size). Put shortly: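 Luminescent readout of luciferin formed from 25 uM Luciferin-PPXE (KM level) by 20 nM CYP3A4 in 200 mM KPO4, with 60 min NADPH-driven reaction at room temperature after 10 min compound exposure. Ketoconazole (57 uM) defined 100% inhibition.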

Assay [9] has as its target Cytochrome P450 2D6 (Homo sapiens) (UniProt P10635). As to the kind of experiment: qHTS Assay for Inhibitors and Substrates of Cytochrome P450 2D6 (AID 891; active = well fitted curve in the direction sought with a large enough effect; an effect the other way counts as inactive or inconclusive; also: nearly all actives have a fitted effect of over 60% in size; also: potency is read from the fitted curve at half-maximal effect). The gist of the method: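 Luminescent read-out of luciferin formed by 5 nM human CYP2D6 demethylating 30 uM Luciferin-ME EGE (Km level) over 60 min at room temperature after NADPH regeneration addition. Data normalized to full inhibition by 1.43 uM quinidine.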

The nature of assay [10]: qHTS Assay for Identification of Small Molecule Antagonists for NFkB Signaling Pathway (AID 895; active = well fitted inhibition curve with a large enough effect in the signal ratio, with a control signal flat, not every such curve was filed as active; the % refers to the signal ratio; also: % is scaled to controls: 0 for no effect and ±100 for the full control effect). The gist of the method:
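NFkB-bla ME-180 cervical carcinoma cells with beta-lactamase reporter under NFkB response element; compounds added, then TNF alpha at 10 pM final (EC50), 5 h at 37 C. LiveBLAzer substrate 2 h, room temperature; emission 460/530 nm at 405 nm excitation.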

The nature of assay [11]: qHTS Assay for Identification of Small Molecule Agonists for Thrombopoietin (TPO) Signaling Pathway (AID 917; active = well fitted curve in the direction sought with a large enough effect; an effect the other way counts as inactive or inconclusive; also: % is scaled to controls: 0 for no effect and ±100 for the full control effect). Put shortly:
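Stimulation at the TPO EC50 (26 pM final) was used to detect activators. Ba/F3 mouse cells bearing human TPO receptor and a luciferase reporter under the Glycoprotein IIb promoter were exposed to compounds for 24 hrs at 37 C.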

In assay [12] the target is Muscarinic acetylcholine receptor M1 (Rattus norvegicus) (UniProt P08482). As to the kind of experiment: qHTS Assay for Antagonists of Acetylcholine Muscarinic M1 Receptor: Kinetic Measurement of Intracellular Calcium Response (AID 943; active = well fitted curve in the direction sought with a large enough effect; an effect the other way counts as inactive or inconclusive;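 also: Fluo-4 calcium signal as peak divided by basal fluorescence over 4 min; nearly all actives have a fitted effect of over 75% in size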). The gist of the method:
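Antagonism is measured as inhibition of the carbachol-evoked calcium rise in CHO cells transfected with rat M1. Cells are dye-loaded, exposed to compound for 10 min, then stimulated with 100 nM carbachol (EC80).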

In assay [13] the target is Pyruvate kinase (Leishmania mexicana) (UniProt Q27686). As to the kind of experiment: qHTS Validation Assay for Inhibitors of Leishmania Mexicana Pyruvate Kinase (AID 945; active = well fitted curve in the direction sought with a large enough effect; an effect the other way counts as inactive or inconclusive;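 also: 0% = DMSO only neutral control wells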). The gist of the method: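 The enzyme is a highly purified E451W mutant of LmPYK used at 0.2 nM. It converts 0.5 mM PEP and 0.1 mM ADP over 1 h at room temperature; product ATP is quantified by luciferase luminescence relative to DMSO controls.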

The target of assay [14] is Pyruvate kinase PKM (Homo sapiens) (UniProt P14618). As to the kind of experiment: qHTS Assay for Activators of Human Muscle Pyruvate Kinase (AID 954; active = well fitted curve in the direction sought with a large enough effect, not every such curve was filed as active;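 also: 0% = uninhibited enzyme and -100% = no enzyme or full thiadiazolimine inhibition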). The gist of the method:
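ATP production by PKM2 detected via luciferase luminescence after 1 h room-temperature reaction (0.1 nM enzyme, PEP at Km 0.5 mM, ADP 0.1 mM, pH 7.2 imidazole buffer). Inhibition scaled to no-enzyme control; activation referenced to 0.3 nM enzyme wells.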

The target in assay [15] is Alpha-galactosidase (Coffea arabica) (UniProt Q42656). As to the kind of experiment: Counterscreen for Glucocerebrosidase Inhibitors: qHTS Assay for Coffee Bean alpha-Galactosidase at pH 4.5 (AID 957; active = well fitted curve in the direction sought with a large enough effect; an effect the other way counts as inactive or inconclusive;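 also: plate controls were enzyme alone for no effect and no enzyme for full effect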). The gist of the method: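 Enzyme is added first (2 nM final), then compounds titrated from 0.7 nM to 77 uM, then 80 uM 4-methylumbelliferyl alpha-D-galactopyranoside; after 20 min at room temperature a pH 10 NaOH/glycine stop precedes fluorescence reading at 365/440 nm.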
On the technique in general: A counterscreen serves to expose hits that act by an unwanted route or on another target.

Assay [16] concerns the target Alpha-galactosidase A (Homo sapiens) (UniProt P06280). Briefly: Counterscreen for Glucocerebrosidase Inhibitors: qHTS Assay for Human alpha-Galactosidase at pH 4.5 (AID 992; active = well fitted curve in the direction sought with a large enough effect; an effect the other way counts as inactive or inconclusive; also: 0% is about no effect). The gist of the method:
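Fluorogenic 1536-well qHTS at pH 4.5 (citrate, Tween-20): 2 nM enzyme, 80 uM 4-MU-alpha-galactoside, 20 min room temperature, NaOH/glycine stop. Titration 0.7 nM to 77 uM, data normalized to no-enzyme and full-activity controls, Hill-fitted AC50.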

For assay [17], the target named is alpha-glucosidase (Oryza sativa, rice) (UniProt Q653V4). As to the kind of experiment: Counterscreen for Glucocerebrosidase Inhibitors: qHTS Assay for Rice alpha-Glucosidase at pH 5.0 (AID 997; active = well fitted curve in the direction sought with a large enough effect; an effect the other way counts as inactive or inconclusive;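 also: 0% = full activity with enzyme and -100% = basal without enzyme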). Put shortly:
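Endpoint fluorogenic assay at pH 5.0: compounds (0.7 nM to 77 uM) titrated against 4 nM rice enzyme and 400 uM 4-MU-alpha-glucoside for 20 min at room temperature; NaOH/glycine stop, read ex 365/em 440 nm, Hill-fitted AC50.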

Assay [18] has as its target Alpha-galactosidase (Coffea arabica) (UniProt Q42656). As to the kind of experiment: Counterscreen for Glucocerebrosidase Inhibitors: qHTS Assay for Coffee Bean alpha-Galactosidase at pH 5.9 (AID 998; active = well fitted curve in the direction sought with a large enough effect; an effect the other way counts as inactive or inconclusive;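 also: plate controls were uninhibited enzyme for no effect and no-enzyme basal signal for full effect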). Put shortly: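 In 50 mM citric acid pH 5.9 with 0.005% Tween-20, coffee bean enzyme hydrolyses 80 uM 4-MU alpha-D-galactopyranoside over 20 min at RT. Activity is normalized to controls; AC50 comes from Hill-modelled concentration-response data.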

The target in assay [19] is Cytochrome P450 2C19 (Homo sapiens) (UniProt P33261). As to the kind of experiment: qHTS Assay for Inhibitors and Substrates of Cytochrome P450 2C19 (AID 899; active = well fitted curve in the direction sought with a large enough effect; an effect the other way counts as inactive or inconclusive; also: % is scaled to controls: 0 for no effect and ±100 for the full control effect; nearly all actives have a fitted effect of over 60% in size). The gist of the method: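 Human CYP2C19 (5nM) with Luciferin-H EGE at 10uM (its KM) in 50mM KPO4 was preincubated with compound for 10 min at 37C. NADPH regeneration started a 60 min 37C reaction. Luciferin was read by luminescence, normalized to 57uM ketoconazole.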
Cytochrome P450 2C19 (Homo sapiens), sequence (P33261 whole entry, looked up): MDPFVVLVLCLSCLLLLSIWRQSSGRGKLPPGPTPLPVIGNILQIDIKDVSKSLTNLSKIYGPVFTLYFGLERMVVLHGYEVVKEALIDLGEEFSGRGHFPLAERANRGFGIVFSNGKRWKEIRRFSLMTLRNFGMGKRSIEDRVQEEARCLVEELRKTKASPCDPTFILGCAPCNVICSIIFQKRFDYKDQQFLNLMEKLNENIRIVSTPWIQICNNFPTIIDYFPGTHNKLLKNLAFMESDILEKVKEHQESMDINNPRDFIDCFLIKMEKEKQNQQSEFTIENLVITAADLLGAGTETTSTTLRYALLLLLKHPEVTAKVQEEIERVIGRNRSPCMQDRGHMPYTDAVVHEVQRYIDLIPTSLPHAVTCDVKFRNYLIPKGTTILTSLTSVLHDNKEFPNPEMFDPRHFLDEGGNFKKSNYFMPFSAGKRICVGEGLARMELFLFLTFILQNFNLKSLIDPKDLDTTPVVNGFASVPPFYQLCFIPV

Cytochrome P450 1A2 (Homo sapiens), sequence (P05177 whole entry, looked up): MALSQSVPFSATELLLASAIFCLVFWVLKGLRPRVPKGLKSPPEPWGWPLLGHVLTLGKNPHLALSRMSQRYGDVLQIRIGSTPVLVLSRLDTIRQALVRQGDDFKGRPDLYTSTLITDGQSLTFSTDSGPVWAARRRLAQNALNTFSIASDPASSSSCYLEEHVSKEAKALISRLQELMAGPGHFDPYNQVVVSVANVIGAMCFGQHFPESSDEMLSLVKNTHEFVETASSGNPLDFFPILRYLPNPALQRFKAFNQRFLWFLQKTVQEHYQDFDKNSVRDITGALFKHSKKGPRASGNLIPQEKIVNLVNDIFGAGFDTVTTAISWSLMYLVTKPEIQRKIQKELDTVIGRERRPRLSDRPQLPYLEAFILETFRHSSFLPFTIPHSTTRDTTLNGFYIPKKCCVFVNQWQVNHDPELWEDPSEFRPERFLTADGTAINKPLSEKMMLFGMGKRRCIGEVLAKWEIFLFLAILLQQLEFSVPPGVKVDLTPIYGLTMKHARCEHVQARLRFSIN
3',5'-cyclic-AMP phosphodiesterase 4B (Homo sapiens), sequence (Q07343 whole entry, looked up): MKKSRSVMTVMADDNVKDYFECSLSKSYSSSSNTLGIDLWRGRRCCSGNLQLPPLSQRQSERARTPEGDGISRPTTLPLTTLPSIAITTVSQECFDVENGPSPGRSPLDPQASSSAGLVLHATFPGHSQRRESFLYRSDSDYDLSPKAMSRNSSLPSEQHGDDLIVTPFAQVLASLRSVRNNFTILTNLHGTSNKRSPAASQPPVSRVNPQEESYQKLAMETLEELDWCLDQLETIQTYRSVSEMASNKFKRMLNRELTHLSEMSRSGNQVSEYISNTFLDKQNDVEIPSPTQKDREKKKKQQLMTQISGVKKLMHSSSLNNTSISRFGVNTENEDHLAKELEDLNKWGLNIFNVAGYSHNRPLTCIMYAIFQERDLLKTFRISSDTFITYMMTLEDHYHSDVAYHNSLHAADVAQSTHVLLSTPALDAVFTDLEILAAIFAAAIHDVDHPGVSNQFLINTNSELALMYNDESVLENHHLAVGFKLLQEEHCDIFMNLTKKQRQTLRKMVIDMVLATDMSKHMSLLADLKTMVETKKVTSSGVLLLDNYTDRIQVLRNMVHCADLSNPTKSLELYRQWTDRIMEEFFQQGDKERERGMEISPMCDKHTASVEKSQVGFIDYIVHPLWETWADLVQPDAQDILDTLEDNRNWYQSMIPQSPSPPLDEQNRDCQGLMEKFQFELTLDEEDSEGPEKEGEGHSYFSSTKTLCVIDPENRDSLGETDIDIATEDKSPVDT
Cytochrome P450 2D6 (Homo sapiens), sequence (P10635 whole entry, looked up): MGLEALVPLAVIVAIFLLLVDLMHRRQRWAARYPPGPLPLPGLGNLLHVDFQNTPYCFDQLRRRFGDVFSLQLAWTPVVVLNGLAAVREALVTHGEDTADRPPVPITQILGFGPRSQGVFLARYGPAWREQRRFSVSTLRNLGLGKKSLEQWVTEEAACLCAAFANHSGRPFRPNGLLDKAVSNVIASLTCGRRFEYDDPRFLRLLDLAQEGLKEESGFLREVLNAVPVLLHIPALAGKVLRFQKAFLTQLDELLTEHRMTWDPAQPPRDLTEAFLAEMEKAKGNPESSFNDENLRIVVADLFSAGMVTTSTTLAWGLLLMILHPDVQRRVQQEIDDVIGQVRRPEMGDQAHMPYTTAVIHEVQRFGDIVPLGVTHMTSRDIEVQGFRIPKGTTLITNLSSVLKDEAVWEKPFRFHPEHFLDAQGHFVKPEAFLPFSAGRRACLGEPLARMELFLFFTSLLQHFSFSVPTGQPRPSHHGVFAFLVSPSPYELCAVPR
Cytochrome P450 2C9 (Homo sapiens), sequence (P11712 whole entry, looked up): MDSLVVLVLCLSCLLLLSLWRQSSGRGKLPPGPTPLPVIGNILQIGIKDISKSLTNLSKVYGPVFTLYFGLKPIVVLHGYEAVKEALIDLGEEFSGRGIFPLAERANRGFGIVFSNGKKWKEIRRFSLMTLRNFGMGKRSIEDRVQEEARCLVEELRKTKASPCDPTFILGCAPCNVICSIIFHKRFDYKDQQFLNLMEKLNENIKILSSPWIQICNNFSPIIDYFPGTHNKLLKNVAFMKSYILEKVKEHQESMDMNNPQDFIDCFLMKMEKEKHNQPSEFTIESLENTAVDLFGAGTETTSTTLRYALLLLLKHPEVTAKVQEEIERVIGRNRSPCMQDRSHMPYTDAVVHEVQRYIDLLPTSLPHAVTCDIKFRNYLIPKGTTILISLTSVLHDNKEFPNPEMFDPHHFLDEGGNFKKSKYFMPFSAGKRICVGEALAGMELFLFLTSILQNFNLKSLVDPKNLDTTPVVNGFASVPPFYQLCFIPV
Alpha-galactosidase (Coffea arabica), sequence (Q42656 whole entry, looked up): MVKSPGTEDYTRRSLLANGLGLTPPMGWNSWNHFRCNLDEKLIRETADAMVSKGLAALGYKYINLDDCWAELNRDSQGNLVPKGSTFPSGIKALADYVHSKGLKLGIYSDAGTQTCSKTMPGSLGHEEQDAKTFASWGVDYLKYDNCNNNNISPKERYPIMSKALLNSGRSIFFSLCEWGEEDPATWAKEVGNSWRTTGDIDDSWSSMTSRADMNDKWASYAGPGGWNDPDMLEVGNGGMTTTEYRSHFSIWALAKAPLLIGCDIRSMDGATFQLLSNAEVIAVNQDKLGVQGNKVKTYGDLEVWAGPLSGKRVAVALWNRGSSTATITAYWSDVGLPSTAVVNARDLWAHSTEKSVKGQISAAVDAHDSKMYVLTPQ
Pyruvate kinase PKM (Homo sapiens), sequence (P14618 whole entry, looked up): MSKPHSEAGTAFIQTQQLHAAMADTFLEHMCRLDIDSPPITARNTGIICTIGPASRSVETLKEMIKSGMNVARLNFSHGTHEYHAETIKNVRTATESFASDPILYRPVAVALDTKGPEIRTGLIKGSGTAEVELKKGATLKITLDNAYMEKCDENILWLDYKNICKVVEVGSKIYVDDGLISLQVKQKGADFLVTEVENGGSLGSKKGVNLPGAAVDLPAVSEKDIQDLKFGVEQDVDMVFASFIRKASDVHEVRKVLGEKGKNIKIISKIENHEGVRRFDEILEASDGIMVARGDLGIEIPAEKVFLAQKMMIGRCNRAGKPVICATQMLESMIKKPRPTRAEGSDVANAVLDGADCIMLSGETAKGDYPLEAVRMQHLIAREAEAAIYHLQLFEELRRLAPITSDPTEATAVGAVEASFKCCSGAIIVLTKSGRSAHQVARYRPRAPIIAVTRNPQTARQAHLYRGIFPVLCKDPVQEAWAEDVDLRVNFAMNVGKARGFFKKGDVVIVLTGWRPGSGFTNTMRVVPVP
Pyruvate kinase (Leishmania mexicana), sequence (Q27686 2-499 E452W): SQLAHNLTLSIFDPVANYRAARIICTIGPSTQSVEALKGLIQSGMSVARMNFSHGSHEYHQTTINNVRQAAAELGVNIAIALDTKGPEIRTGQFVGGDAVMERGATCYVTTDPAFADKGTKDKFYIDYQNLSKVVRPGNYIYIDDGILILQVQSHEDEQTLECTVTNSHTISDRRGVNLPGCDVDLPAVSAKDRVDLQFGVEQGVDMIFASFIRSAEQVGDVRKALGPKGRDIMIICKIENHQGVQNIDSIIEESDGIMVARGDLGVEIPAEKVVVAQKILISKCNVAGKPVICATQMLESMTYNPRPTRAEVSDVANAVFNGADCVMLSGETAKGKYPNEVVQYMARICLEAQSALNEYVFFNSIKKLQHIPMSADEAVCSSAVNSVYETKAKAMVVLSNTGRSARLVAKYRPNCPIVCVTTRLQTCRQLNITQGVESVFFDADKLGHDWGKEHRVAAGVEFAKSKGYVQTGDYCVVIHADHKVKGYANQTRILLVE
Alpha-galactosidase A (Homo sapiens), sequence (P06280 whole entry, looked up): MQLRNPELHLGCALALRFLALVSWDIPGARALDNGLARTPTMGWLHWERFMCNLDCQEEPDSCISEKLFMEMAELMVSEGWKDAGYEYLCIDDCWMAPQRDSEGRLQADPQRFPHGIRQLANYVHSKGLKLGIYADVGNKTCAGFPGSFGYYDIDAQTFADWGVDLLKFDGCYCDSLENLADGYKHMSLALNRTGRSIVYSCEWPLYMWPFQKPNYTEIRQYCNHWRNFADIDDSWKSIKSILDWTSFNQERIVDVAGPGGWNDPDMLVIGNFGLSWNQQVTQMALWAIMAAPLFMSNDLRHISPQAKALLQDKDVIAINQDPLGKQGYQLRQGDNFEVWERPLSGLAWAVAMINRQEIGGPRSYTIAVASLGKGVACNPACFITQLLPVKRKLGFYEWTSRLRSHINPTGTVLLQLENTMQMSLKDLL

In the case of `CCN(CC)C(=O)N[C@H]1C[C@H]2c3cccc4[nH]cc(c34)C[C@@H]2N(C)C1`, the activity change, negative = inhibition in assay [1] was 9.81% [at 38 µM]; in assay [3], 3.16% [at 38 µM]. Moreover, the Potency result in assay [2], in assay [7], in assay [8], in [10], in [12] and in assay [13] was “inactive” each time. Further, the result in assay [4], in assay [5], in assay [6], in assay [11], in assay [14] and in assay [15] was inactive. Moreover, the outcome in assay [16], in assay [17] and in assay [18] was inactive. The Potency in assay [9] was 0.0398 µM (active).

`C[C@@]12CC[C@H]3[C@@H](CCC4=CC(=O)CC[C@]43C)[C@H]1CCC2=O`: the activity change, negative = inhibition in assay [1] is 2.25% [at 38 µM]; in [3], 9.12% [at 38 µM]. In addition, the Potency entry in assay [2], in assay [7], in assay [9] and in [19] was “inactive” in each case. Besides, the call in [4], in assay [5] and in assay [6] was inactive.

For `COc1cccc(-n2c(C)nc3ccccc3c2=O)c1`, the activity change, negative = inhibition in assay [1] is 10.2%; in assay [3] it was 3.48%. Moreover, the result in [4] was inactive.

`O=c1[nH]c(=O)n(CCc2ccccc2)c(O)c1C=NCCCn1ccnc1`: the activity change, negative = inhibition in [1] is -11%; in [3], -27.5%. In addition, the outcome in [4] was inactive.
